The record followed here is PubChem BioAssay (EPA / NIEHS).

The target in assay [1] is Estrogen-related receptor gamma (Homo sapiens) (UniProt P62508). Briefly: ATG_ERRg_TRANS: Attagene TRANS-FACTORIAL HepG2 Assay for human Estrogen-Related Receptor gamma (ERRg) (AID 2282977; active = hit-call score of the fitted dose curve at least 0.9, where 1 is the maximum;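 note: hits increase reporter signal over DMSO so potencies reflect activators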). The note with it: HepG2 Attagene TRANS reporter, ERRg transactivation. The method, boiled down: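 Transfect HepG2 with multiple GAL4-UAS reporter transcription units; dose chemicals 24 h; isolate RNA, reverse-transcribe with oligo(dT), PCR-amplify, label with 6-FAM, digest with HpaI; size fragments by capillary electrophoresis. DMSO serves as negative control.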
Chain of Estrogen-related receptor gamma (Homo sapiens) (P62508 whole entry, looked up, the tested form may be a part): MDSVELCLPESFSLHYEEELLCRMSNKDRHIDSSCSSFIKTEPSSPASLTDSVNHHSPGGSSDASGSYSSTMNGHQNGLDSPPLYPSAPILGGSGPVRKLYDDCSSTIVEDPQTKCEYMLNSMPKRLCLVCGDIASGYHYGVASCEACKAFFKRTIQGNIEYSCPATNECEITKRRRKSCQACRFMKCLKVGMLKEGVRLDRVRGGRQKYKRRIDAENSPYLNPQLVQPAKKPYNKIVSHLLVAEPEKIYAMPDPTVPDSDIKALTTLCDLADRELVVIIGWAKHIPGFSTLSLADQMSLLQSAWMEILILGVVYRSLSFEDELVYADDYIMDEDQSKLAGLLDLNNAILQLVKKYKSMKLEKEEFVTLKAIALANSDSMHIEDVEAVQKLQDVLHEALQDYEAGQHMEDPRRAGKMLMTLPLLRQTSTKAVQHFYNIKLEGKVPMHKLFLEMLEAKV

In assay [2] the target is Glucocorticoid receptor (Homo sapiens) (UniProt P04150). The experiment in a line: ATG_GR_TRANS: Attagene TRANS-FACTORIAL HepG2 Assay for human Glucocorticoid Receptor (GR) (AID 2282978; active = hit-call score of the fitted dose curve at least 0.9, where 1 is the maximum;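 note: activators score as hits since higher reporter transcript over DMSO is fitted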). To be noted: HepG2 Attagene TRANS GR reporter, mRNA transcription. The method, boiled down: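 Measurement of GAL4-UAS-driven reporter mRNA in human HepG2 liver cells 24 h post-dosing, using RT-PCR with fluorescent labelling and capillary electrophoresis; the transfected constructs report exogenous NR-GAL4 chimera activity, fitted upward against DMSO.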
Chain of Glucocorticoid receptor (Homo sapiens) (P04150 whole entry, looked up, the tested form may be a part): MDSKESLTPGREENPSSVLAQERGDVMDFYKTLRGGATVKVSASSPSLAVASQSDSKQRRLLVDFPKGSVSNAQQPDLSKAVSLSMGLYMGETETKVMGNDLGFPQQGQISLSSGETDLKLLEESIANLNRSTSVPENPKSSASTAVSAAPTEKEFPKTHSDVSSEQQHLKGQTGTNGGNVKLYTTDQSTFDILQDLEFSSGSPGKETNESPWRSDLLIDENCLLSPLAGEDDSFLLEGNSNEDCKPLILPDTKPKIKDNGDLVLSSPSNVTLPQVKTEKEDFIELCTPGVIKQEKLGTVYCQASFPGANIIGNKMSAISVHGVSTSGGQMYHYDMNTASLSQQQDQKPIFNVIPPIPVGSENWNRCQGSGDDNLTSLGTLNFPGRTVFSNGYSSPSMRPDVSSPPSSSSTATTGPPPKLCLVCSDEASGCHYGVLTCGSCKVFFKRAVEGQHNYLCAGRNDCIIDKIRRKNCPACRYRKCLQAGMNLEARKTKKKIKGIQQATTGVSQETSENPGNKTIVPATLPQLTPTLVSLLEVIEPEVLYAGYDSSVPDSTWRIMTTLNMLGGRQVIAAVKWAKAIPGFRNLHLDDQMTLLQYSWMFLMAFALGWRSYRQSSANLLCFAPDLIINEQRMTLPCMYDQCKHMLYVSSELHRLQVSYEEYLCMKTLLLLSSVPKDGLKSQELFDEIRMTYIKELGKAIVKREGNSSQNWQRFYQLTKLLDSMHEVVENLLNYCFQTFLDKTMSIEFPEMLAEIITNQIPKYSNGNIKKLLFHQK

The target of assay [3] is Bile acid receptor (Homo sapiens) (UniProt Q96RI1). Briefly: ATG_FXR_TRANS: Attagene TRANS-FACTORIAL HepG2 Assay for Farnesoid X Receptor (FXR) (AID 2282979; active = hit-call score of the fitted dose curve at least 0.9, where 1 is the maximum;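 note: hits raise reporter mRNA above DMSO so AC50 marks FXR activation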). To be noted: HepG2 Attagene TRANS FXR-GAL4 reporter transcription. The method, boiled down: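 Reporter transcripts from transfected HepG2 cells were measured 24 h after dosing, using RT-PCR with capillary electrophoresis of 6-FAM-labelled fragments. The read-out reflects activity of exogenous FXR-Gal4 chimera on GAL4-UAS units, with induction relative to DMSO.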
Chain of Bile acid receptor (Homo sapiens) (Q96RI1 whole entry, looked up, the tested form may be a part): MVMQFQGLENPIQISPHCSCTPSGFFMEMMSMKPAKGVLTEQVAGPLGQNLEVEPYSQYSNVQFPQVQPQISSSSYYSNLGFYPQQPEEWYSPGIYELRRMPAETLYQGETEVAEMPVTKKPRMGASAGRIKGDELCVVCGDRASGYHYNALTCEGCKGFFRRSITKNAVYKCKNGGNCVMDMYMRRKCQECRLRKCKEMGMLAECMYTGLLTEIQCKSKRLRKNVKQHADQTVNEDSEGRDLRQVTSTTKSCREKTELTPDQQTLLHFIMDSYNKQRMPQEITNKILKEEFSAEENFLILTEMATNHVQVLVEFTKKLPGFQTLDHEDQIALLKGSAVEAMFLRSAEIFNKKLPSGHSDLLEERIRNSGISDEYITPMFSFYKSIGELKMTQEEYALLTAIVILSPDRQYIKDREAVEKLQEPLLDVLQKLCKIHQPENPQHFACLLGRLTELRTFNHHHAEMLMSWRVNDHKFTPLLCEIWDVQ

Assay [4] addresses Hepatocyte nuclear factor 4-alpha (Homo sapiens) (UniProt P41235). Briefly: ATG_HNF4a_TRANS: Attagene TRANS-FACTORIAL HepG2 Assay for human Hepatocyte Nuclear Factor 4 alpha (HNF4a) (AID 2282982; active = hit-call score of the fitted dose curve at least 0.9, where 1 is the maximum). The note with it: HepG2 HNF4a transactivation reporter, mRNA readout. Summed up: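 Cells used were human HepG2, transiently carrying GAL4-UAS reporter units read out against exogenous NR-GAL4 chimeras. Reporter transcript levels after 24 h dosing were quantified by fluorescent RT-PCR and capillary electrophoresis.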

Assay [5] can be described thus: ATG_M_06_TRANS: Attagene TRANS-FACTORIAL HepG2 Assay for M06 Transcription Factor (Internal Marker) (AID 2282983; active = hit-call score of the fitted dose curve at least 0.9, where 1 is the maximum). To be noted: HepG2 Attagene TRANS M06 internal marker reporter. The method, boiled down: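 Cells: HepG2, transient multi-reporter transfection. Exposure: 24 h. Detection: RT-PCR, 6-FAM labelling, HpaI digestion (2 h, 37 °C), capillary electrophoresis. Baseline: DMSO.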

Assay [6] can be described thus: ATG_M_32_TRANS: Attagene TRANS-FACTORIAL HepG2 Assay for M32 Transcription Factor (Internal Marker) (AID 2282984; active = hit-call score of the fitted dose curve at least 0.9, where 1 is the maximum;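 note: transcript level of a background control reporter unit measured by RT-PCR and capillary electrophoresis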). The note with it: HepG2 Attagene TRANS M32 internal marker reporter. Summed up:
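Human hepatoma HepG2, transient MRTU transfection, 24 h treatment. RNA → RT-PCR → fluorescent primer extension → HpaI digest (2 h, 37 C) → CE. Positive-direction fit vs DMSO.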

Assay [7] addresses Transcriptional activator Myb (Homo sapiens) (UniProt P10242). The experiment in a line: ATG_Myb_CIS: Attagene CIS-FACTORIAL HepG2 Assay for human Myeloblastosis (Myb) Proto-Oncogene Transcription Factor (AID 2282986). The note with it: HepG2 Attagene CIS-FACTORIAL Myb reporter transcription; actives raise or lower the signal. The method, boiled down:
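Fluorescence signals from capillary electrophoresis of RT-PCR-amplified reporter cDNA give the read-out. Cells: HepG2 transfected with multiple cis-regulated reporter units. Exposure lasts 24 hours; DMSO defines baseline for gain or loss of signal.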

Assay [8] deals with Nuclear respiratory factor 1 (Homo sapiens) (UniProt Q16656). Briefly: ATG_NRF1_CIS: Attagene CIS-FACTORIAL HepG2 Assay for human Nuclear Respiratory Factor 1 (NRF1) Orphan Gene (AID 2282987). To be noted: HepG2 NRF1 cis-element reporter, Attagene multiplex; actives raise or lower the signal. The method, boiled down:
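Transcriptional reporter readout, one component of a 52-endpoint multiplexed HepG2 panel. Exposure 24 h; mRNA detected via RT-PCR and fluorescent capillary electrophoresis; fitting in both directions against DMSO.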

Assay [9] in a line: ATG_NFI_CIS: Attagene CIS-FACTORIAL HepG2 Assay for human Nuclear Factor I (NFI) (AID 2282989). The note with it: HepG2 cis-regulatory reporter, NFI response element transcription; actives raise or lower the signal. The method, boiled down:
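Endogenous TF activity in HepG2 cells transiently transfected with cis-element-driven multiplexed reporter units, read 24 h after dosing. Reporter mRNA quantified by RT-PCR, 6-FAM labelling, HpaI digestion and capillary electrophoresis; bidirectional fit versus DMSO.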

Assay [10] has as its target Myc proto-oncogene protein (Homo sapiens) (UniProt P01106). Briefly: ATG_Myc_CIS: Attagene CIS-FACTORIAL HepG2 Assay for human Myelocytomatosis (Myc) Proto-Oncogene Transcription Factor (AID 2282990). The note with it: HepG2, Attagene cis-reporter transcription factor activity; actives raise or lower the signal. Summed up:
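HepG2 cells transiently transfected with multiple cis-promoter-driven reporter transcription units, so endogenous TF activity is read. After 24 h compound exposure, reporter mRNA was quantified by RT-PCR, 6-FAM labelling, HpaI digestion and capillary electrophoresis; bidirectional fit versus DMSO.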

Assay [11] in a line: ATG_NF_kB_CIS: Attagene CIS-FACTORIAL HepG2 Assay for human Nuclear Factor Kappa B (NF-kB) (AID 2282991). The note with it: HepG2 Attagene cis-factorial NF-kB reporter mRNA; actives raise or lower the signal. The method, boiled down:
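HepG2, transient multi-reporter transfection, cis promoter elements (endogenous TFs). 24 h exposure. Total RNA → RT → PCR → 6-FAM label → HpaI → CE. Gain/loss vs DMSO.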

Assay [12] is described as follows: ATG_NRF2_ARE_CIS: Attagene CIS-FACTORIAL HepG2 Assay for human Nuclear Factor Erythroid 2 Related Factor 2 (NFR2) response to Antioxidant Response Elements (ARE) (AID 2282992). To be noted: HepG2 Attagene ARE/NRF2 reporter, transcription factor activity; actives raise or lower the signal. The method, boiled down:
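Transient MRTU transfection of HepG2; 24 h compound exposure; TriZol RNA, RT with oligo(dT), PCR, 6-FAM primer extension, HpaI cut, CE. Bidirectional fit vs DMSO.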

Assay [13] in a line: ATG_Oct_MLP_CIS: Attagene CIS-FACTORIAL HepG2 Assay for human Octamer-Binding Transcription Factor (Oct) (AID 2282993). The note with it: HepG2 Attagene cis-factorial Oct reporter, mRNA; actives raise or lower the signal. The method, boiled down: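 HepG2 cells transiently transfected with cis-element-driven reporter transcription units (endogenous TF activity); 24 h compound exposure. Reporter mRNA quantified by RT-PCR, 6-FAM labelling, HpaI digestion and capillary electrophoresis; bidirectional fit versus DMSO baseline.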

Assay [14] deals with Cellular tumor antigen p53 (Homo sapiens) (UniProt P04637). Briefly: ATG_p53_CIS: Attagene CIS-FACTORIAL HepG2 Assay for human p53 Transcription Factor (AID 2282994). To be noted: HepG2 p53 cis-element reporter, Attagene mRNA; actives raise or lower the signal. Summed up:
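HepG2, transient MRTU transfection (cis promoter elements, endogenous TFs); 24 h dosing; RNA isolation, RT-PCR, 6-FAM primer extension, HpaI digest, CE fluorescence; bidirectional fit vs DMSO.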

Assay [15] concerns the target Oxysterols receptor LXR-beta (Homo sapiens) (UniProt P55055). Briefly: ATG_LXRb_TRANS: Attagene TRANS-FACTORIAL HepG2 Assay for human Liver X Receptor beta (LXRb) (AID 2282981; active = hit-call score of the fitted dose curve at least 0.9, where 1 is the maximum). To be noted: HepG2 Attagene TRANS GAL4-LXRb reporter, mRNA. The method, boiled down:
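In this TRANS format, exogenous chimeric NR-Gal4 protein activity, not endogenous factors, drives reporter expression in transfected human HepG2 cells. Exposure lasted 24 h; reporter mRNA was read by fluorescent capillary electrophoresis.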

Assay [16] concerns the target Nuclear receptor subfamily 4 group A member 2 (Homo sapiens) (UniProt P43354). The experiment in a line: ATG_NURR1_TRANS: Attagene TRANS-FACTORIAL HepG2 Assay for human Nuclear Receptor Related Protein 1 (NURR1) (AID 2282985; active = hit-call score of the fitted dose curve at least 0.9, where 1 is the maximum). To be noted: HepG2 Attagene TRANS reporter, mRNA readout. The method, boiled down:
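After 24 h chemical dosing, total RNA from transiently transfected HepG2 cells was reverse-transcribed and reporter cDNA PCR-amplified, FAM-labelled and analysed by capillary electrophoresis. Activity fitted in positive direction, DMSO as negative control.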

A short description of assay [17]: BSK_3C_TissueFactor: BioMAP Diversity Plus: 3C Assay for Tissue Factor Biomarker Activity (AID 2282997). The note with it: BioMAP 3C HUVEC, tissue factor biomarker readout; actives raise or lower the signal. Summed up:
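Dosing of human umbilical vein endothelial cells preceded a 24 h incubation. Tissue Factor was then read by ELISA, with increases and decreases both scored relative to DMSO controls.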

The nature of assay [18]: BSK_3C_uPAR: BioMAP Diversity Plus: 3C Assay for Urokinase-type plasminogen activator receptor (uPAR) Biomarker Activity (AID 2282998). The note with it: BioMAP 3C HUVEC, uPAR biomarker ELISA; actives raise or lower the signal. Summed up:
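Primary human umbilical vein endothelial cells, 3C system; surface uPAR measured by ELISA 24 h after dosing. Cytotoxicity via SRB total protein in parallel cultures; bidirectional fit against DMSO.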

The nature of assay [19]: BSK_3C_VCAM1: BioMAP Diversity Plus: 3C Assay for Vascular cell adhesion molecule 1 (VCAM1) Biomarker Activity (AID 2282999). To be noted: BioMAP 3C HUVEC, VCAM1 ELISA, cytokine-stimulated; actives raise or lower the signal. The method, boiled down:
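Human umbilical vein endothelial cells were dosed with compound for 24 h, after which cell-surface VCAM-1 was quantified by ELISA. Bidirectional curve fitting used DMSO as negative control and activity baseline.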
In general terms: An ELISA detects its analyte on a solid surface through an enzyme-linked reagent.

Assay [20] concerns the target Oxysterols receptor LXR-alpha (Homo sapiens) (UniProt Q13133). Briefly: ATG_LXRa_TRANS: Attagene TRANS-FACTORIAL HepG2 Assay for human Liver X Receptor alpha (LXRa) (AID 2282980; active = hit-call score of the fitted dose curve at least 0.9, where 1 is the maximum). The note with it: HepG2 Attagene TRANS reporter, LXRa transactivation. Summed up: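 Chemical-induced reporter mRNA measured by RT-PCR with fluorescent labelling and capillary electrophoresis after 24 h dosing of transiently transfected HepG2 cells expressing exogenous NR-Gal4 chimeras; increases scored against DMSO baseline.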

Results filed as inconclusive are left out. The source made the active and inactive calls. Rule for the calls, unless noted: active = hit-call score of the fitted dose curve at least 0.9, where 1 is the maximum; inactive = score below 0.9.

Chain of Nuclear respiratory factor 1 (Homo sapiens) (Q16656 whole entry, looked up): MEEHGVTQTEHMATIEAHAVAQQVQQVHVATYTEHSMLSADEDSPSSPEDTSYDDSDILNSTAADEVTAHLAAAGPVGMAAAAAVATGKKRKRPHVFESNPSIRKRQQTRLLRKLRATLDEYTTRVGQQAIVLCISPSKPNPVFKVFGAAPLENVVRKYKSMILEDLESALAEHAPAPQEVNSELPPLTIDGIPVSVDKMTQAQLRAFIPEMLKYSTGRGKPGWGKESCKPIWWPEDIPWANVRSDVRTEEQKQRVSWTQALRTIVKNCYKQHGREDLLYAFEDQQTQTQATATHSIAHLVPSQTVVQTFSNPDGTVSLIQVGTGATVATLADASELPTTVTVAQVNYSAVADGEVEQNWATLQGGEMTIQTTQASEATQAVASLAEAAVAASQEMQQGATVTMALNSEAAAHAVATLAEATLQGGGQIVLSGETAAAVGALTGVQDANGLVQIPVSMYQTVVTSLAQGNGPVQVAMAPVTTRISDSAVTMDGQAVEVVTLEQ
Chain of Hepatocyte nuclear factor 4-alpha (Homo sapiens) (P41235 whole entry, looked up, the tested form may be a part): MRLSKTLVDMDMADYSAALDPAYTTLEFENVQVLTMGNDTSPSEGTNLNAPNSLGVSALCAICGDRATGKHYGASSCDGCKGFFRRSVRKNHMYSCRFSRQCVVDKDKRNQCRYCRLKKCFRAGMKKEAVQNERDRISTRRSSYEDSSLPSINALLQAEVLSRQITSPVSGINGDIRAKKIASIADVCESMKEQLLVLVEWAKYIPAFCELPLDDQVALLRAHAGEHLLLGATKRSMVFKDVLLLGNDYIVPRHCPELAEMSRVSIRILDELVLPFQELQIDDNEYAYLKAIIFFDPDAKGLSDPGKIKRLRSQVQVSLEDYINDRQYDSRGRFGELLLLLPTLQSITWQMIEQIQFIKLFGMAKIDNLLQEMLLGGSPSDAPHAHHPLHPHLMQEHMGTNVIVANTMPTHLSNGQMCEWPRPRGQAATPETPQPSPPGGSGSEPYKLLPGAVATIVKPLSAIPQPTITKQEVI
Chain of Cellular tumor antigen p53 (Homo sapiens) (P04637 whole entry, looked up): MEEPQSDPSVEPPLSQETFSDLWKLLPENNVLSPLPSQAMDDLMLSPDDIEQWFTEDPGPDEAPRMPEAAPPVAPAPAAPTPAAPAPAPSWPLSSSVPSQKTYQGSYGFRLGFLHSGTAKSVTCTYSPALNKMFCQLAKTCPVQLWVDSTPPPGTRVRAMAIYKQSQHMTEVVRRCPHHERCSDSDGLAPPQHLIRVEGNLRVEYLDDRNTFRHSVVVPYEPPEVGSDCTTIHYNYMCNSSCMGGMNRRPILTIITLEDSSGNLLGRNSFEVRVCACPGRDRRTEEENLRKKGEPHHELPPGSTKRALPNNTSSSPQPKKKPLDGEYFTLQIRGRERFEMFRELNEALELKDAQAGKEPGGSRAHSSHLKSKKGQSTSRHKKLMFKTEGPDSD
Chain of Myc proto-oncogene protein (Homo sapiens) (P01106 whole entry, looked up): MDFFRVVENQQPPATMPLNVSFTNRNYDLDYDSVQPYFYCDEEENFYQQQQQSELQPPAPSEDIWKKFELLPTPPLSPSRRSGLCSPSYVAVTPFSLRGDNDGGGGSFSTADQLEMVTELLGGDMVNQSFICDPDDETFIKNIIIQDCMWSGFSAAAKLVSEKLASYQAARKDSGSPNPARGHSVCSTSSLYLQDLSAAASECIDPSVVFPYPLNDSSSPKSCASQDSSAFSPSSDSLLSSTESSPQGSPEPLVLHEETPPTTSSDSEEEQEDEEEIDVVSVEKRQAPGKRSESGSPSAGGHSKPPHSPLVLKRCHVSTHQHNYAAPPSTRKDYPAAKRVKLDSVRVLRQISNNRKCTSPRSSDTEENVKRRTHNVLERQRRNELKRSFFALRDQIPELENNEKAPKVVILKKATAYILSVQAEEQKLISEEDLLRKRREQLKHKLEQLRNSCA
Chain of Transcriptional activator Myb (Homo sapiens) (P10242 whole entry, looked up): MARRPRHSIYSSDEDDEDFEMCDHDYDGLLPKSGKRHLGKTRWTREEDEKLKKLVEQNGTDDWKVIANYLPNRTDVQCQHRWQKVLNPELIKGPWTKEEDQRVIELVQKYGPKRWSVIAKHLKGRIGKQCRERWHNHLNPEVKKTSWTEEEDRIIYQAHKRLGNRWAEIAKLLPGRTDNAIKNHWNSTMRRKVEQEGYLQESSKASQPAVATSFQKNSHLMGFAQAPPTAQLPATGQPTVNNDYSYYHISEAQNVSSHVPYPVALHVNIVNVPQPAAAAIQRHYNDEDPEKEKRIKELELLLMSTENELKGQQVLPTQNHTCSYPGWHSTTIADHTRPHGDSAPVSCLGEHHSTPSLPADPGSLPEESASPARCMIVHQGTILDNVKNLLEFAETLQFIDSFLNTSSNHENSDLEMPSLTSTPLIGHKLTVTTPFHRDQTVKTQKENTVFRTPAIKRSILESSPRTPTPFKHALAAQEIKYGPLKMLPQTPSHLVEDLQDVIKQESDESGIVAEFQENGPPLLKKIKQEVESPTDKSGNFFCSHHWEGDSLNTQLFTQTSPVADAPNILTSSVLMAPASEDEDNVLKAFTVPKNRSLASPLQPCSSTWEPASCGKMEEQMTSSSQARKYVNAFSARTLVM
Chain of Oxysterols receptor LXR-beta (Homo sapiens) (P55055 whole entry, looked up, the tested form may be a part): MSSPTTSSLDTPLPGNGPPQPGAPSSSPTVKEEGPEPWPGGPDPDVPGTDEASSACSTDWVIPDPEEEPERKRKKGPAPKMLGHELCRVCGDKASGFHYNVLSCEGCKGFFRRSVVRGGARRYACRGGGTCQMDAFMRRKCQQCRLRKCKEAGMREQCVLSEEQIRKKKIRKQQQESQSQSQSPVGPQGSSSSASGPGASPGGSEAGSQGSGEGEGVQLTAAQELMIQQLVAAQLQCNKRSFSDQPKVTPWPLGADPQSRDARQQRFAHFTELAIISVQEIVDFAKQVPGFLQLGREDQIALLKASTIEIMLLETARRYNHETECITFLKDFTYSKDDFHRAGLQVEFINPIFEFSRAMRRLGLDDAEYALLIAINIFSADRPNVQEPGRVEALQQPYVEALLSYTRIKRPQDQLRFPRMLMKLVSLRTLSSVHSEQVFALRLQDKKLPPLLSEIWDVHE

For `CCCCNC(=S)NCCCC`, the compound was classed as inactive in assay [1], in assay [2], in [3], in assay [4], in assay [5] and in [6]. Besides, the compound was called inactive in assay [7], in assay [8], in assay [9], in assay [10], in assay [11] and in assay [12]. Further, the compound was classed as inactive in assay [13] and in [14].
`[Cl][Sc]([Cl])[Cl]`: the result in [1], in assay [2], in assay [15], in assay [4], in assay [7] and in assay [9] was inactive. Moreover, the result in assay [10], in [11], in assay [12] and in assay [14] was inactive.
For `C=C(C)C(=O)OCCCCCCCCCCCC`, the compound was called inactive in [1], in assay [2], in assay [4], in assay [6], in assay [16] and in [7]. Besides, the compound was classed as inactive in assay [9], in assay [10], in assay [11], in [12], in assay [13] and in [14]. The outcome in [17], in [18] and in assay [19] was inactive.
For the compound `CCN(CC)c1cccc(C)c1`, the outcome in [1], in assay [2], in assay [20], in [15], in [4] and in [6] was inactive. The compound was classed as inactive in assay [7], in assay [8], in assay [9], in [10], in [11] and in assay [12]. Moreover, the outcome in assay [13] and in [14] was inactive.
By AC50 is commonly meant the concentration at which the activity in the assay is half-maximal. On to `CO[Si](C)(C)OC`, for which the compound was classed as inactive in assay [1], in assay [2], in assay [4], in assay [5], in [8] and in assay [9]. Also, the compound was classed as inactive in assay [11], in assay [12], in [13] and in assay [14]. Moreover, the AC50 in assay [7] was 151 µM (active); in [10], 158 µM (active).
